Test results taken from PubChem BioAssay.
The source made the active and inactive calls. No rule for the calls is given here.

Target: Pantothenate synthetase (Mycobacterium tuberculosis (strain ATCC 25618 / H37Rv)) (UniProt P9WIL5)
Experiment: Recombinant Mtb pantothenate synthetase (PanC) inhibitors, coupled enzyme, confirmatory (AID 375);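 also: 0% = full reaction with vehicle and 100% = no enzyme background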
Settings: coupled enzyme assay; at 10 µM, active compounds read high

Chain of Pantothenate synthetase (Mycobacterium tuberculosis (strain ATCC 25618 / H37Rv)) (P9WIL5 whole entry, looked up): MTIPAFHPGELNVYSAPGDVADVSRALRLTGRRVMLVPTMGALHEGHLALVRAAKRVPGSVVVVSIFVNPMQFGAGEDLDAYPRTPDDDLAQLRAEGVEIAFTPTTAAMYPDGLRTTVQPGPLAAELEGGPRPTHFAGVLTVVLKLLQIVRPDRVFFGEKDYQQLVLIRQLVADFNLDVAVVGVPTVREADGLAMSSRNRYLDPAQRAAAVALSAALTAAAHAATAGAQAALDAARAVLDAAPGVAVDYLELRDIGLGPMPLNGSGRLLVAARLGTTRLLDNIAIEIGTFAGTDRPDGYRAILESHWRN

Compound	inhibition
CS(=O)(=O)c1ccc2nc(NC(=O)CCC(=O)c3cccs3)sc2c1	1% (inactive)
Cc1nc2scc(-c3cccs3)c2c(=O)n1-n1cccc1	4% (inactive)
COP(C)(=O)c1c(C)nn(-c2ccccc2)c1C (stereo not given)	0% (inactive)
O=C(CSc1ncnc2c1oc1ccccc12)Nc1ccccc1F	2% (inactive)
CC(=O)C1=C(C)NC(C)=C(C(C)=O)C1c1cccs1	0% (inactive)
C=CCN=C1SCC(=O)N1S(=O)(=O)c1ccc(C)cc1	0% (inactive)
N#CCSc1nc(-c2ccccc2)cs1	0% (inactive)
O=C1NC(c2cccs2)Nc2ccccc21 (stereo not given)	0% (inactive)
COc1cccc2cc(C(=O)OC3CCN(C)CC3)c(=O)oc12	9% (inactive)
CCc1ccc(NC(=O)CS(=O)CC(=O)NC(C)CCc2ccco2)cc1 (stereo not given)	2% (inactive)
C=CCn1c(=O)[nH]c2cc(C(=O)N3CCN(c4ccc(C(C)=O)cc4)CC3)ccc2c1=O	1% (inactive)
CC(NC(=O)Cc1cccs1)c1ccc2c(c1)OCO2 (stereo not given)	0% (inactive)
Cc1nn(-c2ccccc2)c(C)c1C(=O)OCC(=O)c1c(N)n(CC(C)C)c(=O)n(C)c1=O	9% (inactive)
CN(C)c1cccc2c(S(=O)(=O)Nc3ccccn3)cccc12	1% (inactive)
CC1CCN(S(=O)(=O)c2ccc3[nH]c(=O)cc(C(=O)O)c3c2)CC1	0% (inactive)
C#CCSc1nnc(-c2ccccc2)c(=O)[nH]1	0% (inactive)
Cc1ccc(NC(=O)CN(c2ccc3c(c2)OCO3)S(=O)(=O)c2c(C)n[nH]c2C)cc1	1% (inactive)
CCC1(C)Cc2c(C#N)c(N)n(N)c(=S)c2CO1 (stereo not given)	0% (inactive)
CC(C)(C)c1ccc(C(=O)Nc2cnccn2)cc1	2% (inactive)
COc1ccc(-n2c(COc3cccc(C)c3)nnc2SCC(=O)NCc2ccco2)cc1	5% (inactive)

Compound	inhibition
CCCC(=O)n1nc(-c2ccc(OC)cc2)nc1N	2% (inactive)
CCCOc1ccc2ccccc2c1/C=N/n1cnnc1	5% (inactive)
CC1(C)CC(=O)CC(C2(O)C(=O)N(Cc3ccccc3)c3ccccc32)O1 (stereo not given)	0% (inactive)
O=S(=O)(NCc1ccccn1)c1ccc2c(c1)OCCO2	0% (inactive)
O=C(NCc1ccc2c(c1)OCO2)C1CCC(CNS(=O)(=O)c2ccccc2)CC1 (stereo not given)	0% (inactive)
COc1cccc(NC(=O)c2ccco2)c1	0% (inactive)
CCC1Oc2ccccc2N(CC(=O)Nc2ccc(OC)cc2OC)C1=O (stereo not given)	0% (inactive)
CCN(CC)C(=O)c1ccc(CS(=O)(=O)c2ccc(OC)cc2)o1	1% (inactive)
C=CCSC1=C(C#N)C(c2ccccc2OCC)CC(=O)N1 (stereo not given)	0% (inactive)
CC1CCCc2sc3nc(NCc4ccco4)n4ncnc4c3c21 (stereo not given)	0% (inactive)
CN(C)CCCN1C(=O)C(=O)/C(=C(/O)c2ccncc2)C1c1cccc(Br)c1 (stereo not given)	1% (inactive)
CCCCOc1ccc(C(=O)Nc2ccc(N3CCN(C(=O)C(C)C)CC3)cc2)cc1	6% (inactive)
CCC(C(=O)OCCN(CC)CC)c1ccccc1 (stereo not given)	0% (inactive)
CC(C)Cn1c(N)c(C(=O)COC(=O)c2ccc3c(c2)OCCO3)c(=O)n(C)c1=O	0% (inactive)
Cc1ccc(CN2CCN(C(=O)C3CCC3)CC2)cc1	3% (inactive)
CC(C)c1nccn1S(=O)(=O)c1cc(Cl)ccc1Cl	0% (inactive)
CC(CC(=O)NC1CCSC1=O)c1ccccc1 (stereo not given)	0% (inactive)
CC(C)CCNC(=O)CCNS(=O)(=O)c1ccc(Cl)cc1	0% (inactive)
CC(=O)OC1c2ccccc2C(=O)N1Cc1ccccc1Cl (stereo not given)	0% (inactive)
CCCCOc1ccc(-c2nnn(CC(=O)Nc3ncc(CC(=O)OCC)s3)n2)cc1	2% (inactive)
